Rows were chosen to be rich in hits. Some 21% of all compounds tested hit in one or more screens of this group.
HCV inh = qHTS Assay for Inhibitors of Hepatitis C Virus (HCV); Huh7.5.1 HCVcc-Cre infection, luciferase reporter, 44 h; Potency, µM (series often up to 41.8 µM), inactives show at the highest dose activity change, negative = inhibition, actives largely listed as inhibitors; 340,000 tested, 3.4% active; AID 651820, 2012; also: potency is read from the fitted curve at half-maximal effect; % is scaled to controls: 0 for no effect and ±100 for the full control effect
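Infectious HCVcc-Cre (~0.5 moi) was added to cells just after compound, with cells seeded 4 h earlier at 1,000 per well. Luciferase activity after 44 h culture reported infection; substrate was incubated 15 min at room temperature before reading.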
Shiga toxin inh = A qHTS for Small Molecule Inhibitors of Shiga Toxin | Vero cells, Shiga toxin protein synthesis inhibition reporter | inhibition, % at 38.7 µM | 290,000 tested, 9.2% active | AID 2315, 2010; in the data active = inhibition mostly above about 28%, no sharp cut-off; inactive = mostly below about 43%; also: 0% is about no effect
Cycloheximide cs = Cycloheximide Counterscreen for Small Molecule Inhibitors of Shiga Toxin; cell reporter, cycloheximide protein synthesis inhibition counterscreen; max response, %; 300,000 tested, 12% active; AID 2314, 2010; in the data active = max response mostly above about 13%, no sharp cut-off; inactive = mostly below about 14%; also: read at 38.3 µM for the half of the compounds with a filed dose; 0% is about no effect
Pf growth 48h = Primary qHTS for delayed death inhibitors of the malarial parasite plastid, 48 hour incubation | AID 504832, 2011 | 310,000 tested, 5.9% active | P. falciparum luciferase growth in erythrocytes, 48 h | Potency, µM (titrated, usually from 28.7 µM), without a hit: at the highest dose activity change, negative = inhibition, most hits filed as inhibitors; also: potency is read from the fitted curve at half-maximal effect; % is scaled to controls: 0 for no effect and ±100 for the full control effect
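Luciferase-expressing parasites in RBCs, 2% Hct / 0.1% parasitemia final; RPMI 1640 + 0.5% Albumax; 37 C, 5% CO2, one generation; luminescence read-out, lower signal = inhibition.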
HCMV antiviral = qHTS Assay for inhibitors of the human cytomegalovirus (HCMV) | AID 1259415, 2018 | HFF cells, HCMV-luciferase reporter, 72 h; stronger effect = lower value | activity change, negative = inhibition, % at 57.5 µM | 410,000 tested, 4.5% active; in the data active = activity change below about -60%; inconclusive = no clear call, values can overlap the other calls; inactive = above about -39%; also: % is scaled to controls: 0 for no effect and ±100 for the full control effect
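Screen run at 2 compound doses on HFFs infected with reporter HCMV, MOI 1 PFU/cell. Luciferase activity from cell lysates at 72 h post infection gave inhibition relative to buffer-only and Salinomycin wells.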
Pf growth 96h = Primary qHTS for delayed death inhibitors of the malarial parasite plastid, 96 hour incubation | P. falciparum luciferase reporter growth, 96 h | AID 504834, 2011 | Potency, µM (top dose mostly 28.7 µM), for the others: at the highest dose activity change, negative = inhibition, most hits filed as inhibitors | 320,000 tested, 6.9% active; also: potency is read from the fitted curve at half-maximal effect; % is scaled to controls: 0 for no effect and ±100 for the full control effect
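Cell-based qHTS: luciferase-tagged P. falciparum in erythrocytes (2% hematocrit, 0.05% parasitemia final) incubated with compounds for 96 hours, 37 C, 5% CO2; luciferase detection reagent then added and luminescence measured.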
* marks the source's active call; other numbers are inactive results; ! = not confirmed by another sample; [ ] = remark or other dose. Unless noted, calls follow the shape of the dose curve; as a rule, active = well fitted inhibition curve with a large enough effect; inconclusive = small, poorly fitted or top-dose-only effect, or another doubt; inactive = no such curve, though single readings can be large or run the other way.

For Fc1c(F)c(F)c(/C=N/NC(=S)Nc2cccnc2)c(F)c1F the results were HCV inh inconclusive, Shiga toxin inh -11, Cycloheximide cs -2, Pf growth 48h inconclusive, HCMV antiviral -81* and Pf growth 96h inconclusive.
For COc1cccc(NC(=O)CN(C)C(=O)CCSc2ccc(C)cc2)c1 the results were HCV inh 4%, Pf growth 48h 10µM*, HCMV antiviral -6 and Pf growth 96h -12%.
Cc1ccc(NC(=O)C2CCCN(S(=O)(=O)c3cccc4cccnc34)C2)c(Br)c1 (centres undefined) was read as HCMV antiviral 0.
Screening Cc1ccc(/C=C/C(=O)N2CCN(S(=O)(=O)c3cccs3)CC2)o1 returned HCV inh 24%, Shiga toxin inh -4, Cycloheximide cs 23*, Pf growth 48h 65%, HCMV antiviral -15 and Pf growth 96h inconclusive.
Screening CN(C)C(=O)N1CCCC(C(=O)NCc2ccccc2)C1 (centres undefined) returned HCV inh 21%, Shiga toxin inh -2, Cycloheximide cs -3, Pf growth 48h 20%, HCMV antiviral 45 and Pf growth 96h 4%.
Screening O=C(NC1=NCCS1)c1cc2ccccc2o1 returned HCV inh 5%, Shiga toxin inh 17, Cycloheximide cs 18*, Pf growth 48h 202%, HCMV antiviral 37 and Pf growth 96h 76%.
CC(=O)Nc1ccc(/C=C/C(=O)c2ccc3c(c2)OCCO3)cc1 was read as HCV inh -12%, Shiga toxin inh 45*, Cycloheximide cs 23*, Pf growth 48h -29%, HCMV antiviral -13 and Pf growth 96h inconclusive.
For Cn1cccc1/C=C(\C#N)C(N)=S the results were HCV inh 14%, Shiga toxin inh 2, Cycloheximide cs -1, Pf growth 48h 8%, HCMV antiviral 11 and Pf growth 96h inconclusive.
N#Cc1ccccc1OCC(=O)OCC(=O)N1CCN(C(=O)c2ccco2)CC1 was read as HCV inh 15%, Shiga toxin inh 26, Cycloheximide cs 2, Pf growth 48h 1%, HCMV antiviral -30 and Pf growth 96h 38%.
For CC(C)(O)c1cc(=O)sc2nc3ccccc3n12 the results were HCV inh 8%, Shiga toxin inh 70*, Cycloheximide cs 32*, Pf growth 48h 403%, HCMV antiviral 77 and Pf growth 96h inconclusive.
`COc1cccc(OC)c1OCCN1CCC(C(=O)NC(c2ccc3c(c2)OCO3)c2ccccn2)CC1` (centres undefined) gave HCMV antiviral -61*.
`O=C(O)c1ccccc1Nc1cccc(C(F)(F)F)c1` gave HCV inh 0%[8.37 µM], Shiga toxin inh 18, Cycloheximide cs -2, Pf growth 48h -11%, HCMV antiviral 11 and Pf growth 96h 2.4µM*!.
For C=CCNc1nc(-c2sc(NC(=O)CC)nc2C)cs1 the results were HCV inh inconclusive, Shiga toxin inh 96*, Cycloheximide cs 36*, Pf growth 48h inconclusive, HCMV antiviral 0 and Pf growth 96h -18%.
For Cc1ccc(C(=O)CNc2cccc([N+](=O)[O-])c2)cc1 the results were HCV inh 8%, Shiga toxin inh 90*, Cycloheximide cs 38*, Pf growth 48h 62%, HCMV antiviral -16 and Pf growth 96h 12%.
C=CCOC(=O)C1=C[C@H](c2ccc(C(F)(F)F)cc2)[C@@H](CCCO)[C@H](OCC)O1 was read as HCV inh inconclusive, Shiga toxin inh -11, Cycloheximide cs 0, Pf growth 48h inconclusive, HCMV antiviral 29 and Pf growth 96h 9.3µM*.
For C[C@@H]1C(NC(=O)c2ccccc2)CC2CC1C2(C)C (some centres undefined) the results were HCV inh 5%, Shiga toxin inh 15, Cycloheximide cs 6, Pf growth 48h -14%, HCMV antiviral -38 and Pf growth 96h 7.4µM*.
Screening CCCN1CCN(CCCNC(=O)c2cc3c(=O)[nH]c4ccccc4c3s2)CC1 returned HCV inh inconclusive, Shiga toxin inh 18, Cycloheximide cs 2, Pf growth 48h inconclusive, HCMV antiviral 26 and Pf growth 96h 421%.
`O=C(O)CSc1nnc(-c2ccc(Cl)cc2Cl)n1-c1ccc(Br)cc1` gave HCV inh -7%, Shiga toxin inh -3, Cycloheximide cs 1, Pf growth 48h 13%, HCMV antiviral 7 and Pf growth 96h inconclusive.
For CN(Cc1ccccc1)Cc1c(O)ccc2ccccc12 the results were HCV inh 17%, Shiga toxin inh 12, Cycloheximide cs -2, Pf growth 48h -4%, HCMV antiviral 27 and Pf growth 96h inconclusive.
`COc1ccc2[nH]c3c(c2c1)CCN1C(=O)N([C@@H](C)C(=O)NCc2ccccc2)C(=O)[C@]31C` gave HCV inh -24%, Shiga toxin inh 9, Cycloheximide cs -4, Pf growth 48h inconclusive, HCMV antiviral 14 and Pf growth 96h inconclusive.
For CCOc1cc(C(=O)Nc2cc(C(=O)OC)ccc2C)ccc1OCC(=O)N1CCOCC1 the results were HCV inh -11%, Pf growth 48h -16%, HCMV antiviral 0 and Pf growth 96h 18%.
COc1ccc(C)cc1NC(=O)C(NS(=O)(=O)c1cccc2nsnc12)c1ccccc1 (centres undefined) was read as HCMV antiviral -7.
Screening Cc1ccc2c(=O)cc(C(=O)Nc3ccc(S(=O)(=O)N(C)Cc4ccccc4)cc3)oc2c1C returned HCMV antiviral 6.
CCCNC(=O)N1CC(=O)N2[C@@H](CO)[C@H](c3ccc(Br)cc3)[C@@H]2C1 was read as HCMV antiviral -5.
Screening COC(=O)c1ccc(CNC(=O)c2nc(Cn3nc(C)c(Br)c3C)no2)cc1 returned HCMV antiviral 9.
C=CCO/N=C(/CCC)C1=C(N)CC(C)(C)CC1=O was read as HCV inh inconclusive, Shiga toxin inh 18, Cycloheximide cs 5, Pf growth 48h 0%, HCMV antiviral 22 and Pf growth 96h 257%.
For CCOC(=O)Nc1ccc2c(c1)N(C(=O)CCN(CC)CC)c1ccccc1S2=O (centres undefined) the results were HCV inh -4%, Shiga toxin inh -7, Cycloheximide cs 6, Pf growth 48h 11%, HCMV antiviral 51 and Pf growth 96h 82%.
For COc1ccc(OC)c(C2=NOC(C(=O)N3CCCc4ccccc43)C2)c1 (centres undefined) the results were HCV inh inconclusive, Shiga toxin inh 84*, Cycloheximide cs 56*, Pf growth 48h 5% and HCMV antiviral -60*.

Screening data: PubChem BioAssay, National Center for Advancing Translational Sciences (NCATS)
